# Screening data from PubChem BioAssay.
# A selection: hits, their analogues and other compounds. The true share with any hit is near 4.1%.
# TIM10 inh = inhibits growth of TIM10 yeast strain. S. cerevisiae TIM10 strain growth, BacTiter-Glo luminescence, 24 h. inhibition, % at 10 µM. hit rate 1.4% among 330,000. AID 463195;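 active = inhibition of 40% or more at the single tested concentration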;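 also: wild-type TIM10 isogenic control strain grown at permissive 25 °C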
# tim10-1 inh = growth inhibitors of tim10-1 mutant yeast. AID 463190. inhibition, % at 20 µM. S. cerevisiae tim10-1 ts strain growth, BacTiter-Glo, 24 h. hit rate 2.2% among 330,000;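 active = inhibition of at least 40%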;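 also: mutant grown at 25 °C; 0% = DMSO wells with yeast and 100% = wells holding no yeast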
# NALP1 inh = NALP1 inhibition. S. cerevisiae NALP1/ASC/caspase-1 growth, X-gal OD620, 72 h. inhibition, % at 10 µM. hit rate 0.61% among 280,000. AID 2071; in the data active = inhibition mostly above about 24%, no sharp cut-off; inactive = mostly below about 32%
# NLRP3 yeast inh = inhibitors of NALP3 inflammasome in yeast | hit rate 0.39% among 330,000 | inhibition, % at 10 µM | AID 2825 | Yeast reconstituted NLRP3/ASC/caspase-1, beta-gal luminescence, 24 h;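 active = inhibition of 50% or more; inactive = inhibition below 50%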;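 also: plate controls were induced DMSO wells for no effect and uninduced yeast grown without galactose for full effect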
# tim23-1 inh = growth inhibitors of tim23-1 mutant yeast; AID 463212; hit rate 1.3% among 330,000; inhibition, % at 20 µM; S. cerevisiae tim23-1 growth, BacTiter-Glo luminescence, 24 h;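 active = growth inhibition of the mutant yeast at or above 50%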;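 also: temperature-sensitive mutant grown at 25 °C; plate controls were DMSO-treated mutant yeast for no effect and medium wells lacking yeast for full effect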
# tim10-1 confirm = tim10-1 yeast growth inhibition, confirmed | inhibition, % at 20 µM | shares compounds with tim10-1 inh | hit rate 56% among 7,400 | S. cerevisiae tim10-1 ts strain growth, BacTiter-Glo, 24 h | AID 463213;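 active = inhibition of yeast growth at or above a set limit in either of two repeat tests at 20 µM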;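 also: tim10-1 mutant grown at permissive 25 °C to find synthetic lethal compounds; 0% = DMSO yeast wells and 100% = medium wells without yeast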
# * = called active by the depositor; / = no result given.
SMILES,TIM10 inh,tim10-1 inh,NALP1 inh,NLRP3 yeast inh,tim23-1 inh,tim10-1 confirm
O=C(COC(=O)c1ccccn1)Nc1ncc(C(F)(F)F)cc1Cl,-2,3,17,7,9,/
CN(C)CCCN(C(=O)c1ccc([N+](=O)[O-])s1)c1nc2cc3c(cc2s1)OCCO3,31,43*,22,28,21,39*
CN(C)S(=O)(=O)N1CCC(Oc2ccc(C(=O)NC3Cc4ccccc4C3)cc2)CC1,19,44*,1,3,29,26
CC1(C)CC(=O)C2=C(C1)OC1OC(=O)CC21C (stereo unspecified),9,4,11,0,-5,/
COc1ccccc1C(=O)Nc1ccccc1SC(=O)c1ccccc1OC,39,43*,22,30,42,37*
COc1ccc(CCNC(=O)c2nn(C)c3c2CS(=O)(=O)c2ccccc2-3)c(OC)c1,9,29,26,21,23,/
N#C/C(=C/c1ccc(O)c([N+](=O)[O-])c1)C(=O)Nc1ccccc1,24,40*,11,0,25,23
COc1ccc(S(=O)(=O)Cc2ccc(C(=O)N3CCN(c4ccc(Cl)cc4)CC3)o2)cc1,25,46*,-2,6,35,18
Cn1c(=O)n(C)c2cc([N+](=O)[O-])c(N3CCN(C(=O)c4cccc(Cl)c4)CC3)cc21,26,41*,24,13,27,22
O=c1[nH]c(CSc2nc3ccccc3s2)nc2ccccc12,11,10,/,9,12,/
CCN(Cc1ccccc1)S(=O)(=O)c1ccc(C(=O)N(CCCN(C)C)c2nc3cc(C)cc(C)c3s2)cc1,-1,52*,/,23,25,-5
OC(CN1CCN(c2ccccc2)CC1)Cn1c2ccccc2c2ccccc21 (stereo unspecified),30,15,10,24,48,/
COC(=O)/C(=C1/Oc2ccc(C(C)(C)C)cc2S1)C(F)(F)F,-16,4,21,-8,6,/
O=c1[nH]c2ccc(S(=O)(=O)N3CCCCC3)cc2[nH]1,5,2,0,3,4,/
Cc1ccc2c(CN3CCCCC3)cc(=O)oc2c1,3,-3,14,14,4,/
CCN1C(=O)/C(=C/c2c(C)nn(C)c2C)SC1=S,25,55*,36,14,45,44*
Cn1c(N)c(C(C[N+](=O)[O-])c2ccccc2Cl)c(=O)n(C)c1=O (stereo unspecified),26,14,/,37,34,/
Cc1nn(C)cc1S(=O)(=O)N1CCN(c2ccccc2)CC1,0,-4,-4,21,2,/
O=C(CNC1CC1)Nc1cc(C(F)(F)F)ccc1Cl,-2,9,-1,0,11,/
O=C(COC(=O)/C=C/c1ccco1)Nc1ccc(F)cc1Cl,8,24,-2,18,7,/
Cc1sc2nc(SCc3nc4ccccc4[nH]3)n(Cc3ccco3)c(=O)c2c1C,29,52*,15,-8,46,35*
O=C1c2cnc3nc(SCc4ccc(Cl)cc4)nn3c2CC2c3ccccc3CCN12 (stereo unspecified),-8,13,1,-1,-8,/
COc1ccccc1-n1cc([C@@H]2C[C@H]3CN(c4ccccc4)C(=O)[C@]34CCCN24)cn1,-4,6,-4,2,15,/
CCc1nc2ccc(C(=O)NCc3ccc(C)o3)cc2nc1CC,6,49*,17,4,36,6
CCOC(=O)c1sc2ncnc(N3CCN(CC)CC3)c2c1C,-2,3,0,30,-3,/
SMILES,TIM10 inh,tim10-1 inh,NALP1 inh,NLRP3 yeast inh,tim23-1 inh,tim10-1 confirm
CCOC(=O)C1NN=C(C(=O)c2ccccc2)C1c1ccc(Cl)cc1 (stereo unspecified),9,43*,16,-16,29,19
N/C(=N\OC(=O)CCCc1ccccc1)c1ccccc1,35,45*,10,13,35,44*
Cc1ccc(-c2nn(-c3ccccc3)cc2C(=O)N2CCOCC2)cc1,32,40*,-1,-5,36,24
Cc1cc(Nc2ccccc2)c2c([N+](=O)[O-])c(C)cc(C)c2n1,32,41*,/,11,45,27
C[C@@H]1COC(=O)[C@H](Cc2ccc(F)cc2)C/C=C\C[C@@H](CC(=O)NCCO)C(=O)N1,-1,-17,/,14,-7,/
O=[N+]([O-])c1ccc(CN2CCN(c3ccc4ccccc4n3)CC2)cc1,10,-1,8,27,6,/
Cn1c(SCC(=O)N2CCCCCC2)nc2c(c1=O)SCC2,15,24,-1,14,23,/
O=c1cc(C(F)(F)F)nc(SCc2cccc3ccccc23)[nH]1,-3,40*,2,20,24,4
COc1ccc(-c2csc(NC(=O)C3CCN(c4ncnc5sc(C)c(C)c45)CC3)n2)cc1OC,9,10,/,15,17,/
Cc1cc(C)c2c(=O)cc(C(F)F)oc2c1,-24,-23,-18,9,-3,/
CSCCC(NC(=O)c1ccccc1Cl)C(=O)NNC(=O)c1ccncc1 (stereo unspecified),4,-1,/,21,20,/
O=C(c1ccc(-c2cccc(Cl)c2Cl)o1)N1CCOCC1,22,44*,1,-16,39,42*
CCOC(=O)CNC(=O)CSc1nnc(Cn2cnc3ccccc32)n1C,-1,-6,3,13,3,/
C=C(C)CSc1nncn1/N=C/c1ccc(OC)cc1,19,43*,17,-1,28,32*
Cn1c(N/N=C/c2cc3ccccc3nc2Cl)nc2ccccc21,21,42*,21,30,30,33*
CN(CCCNC(=O)CSc1cc(=O)n(C)c2ccc(Cl)cc12)Cc1ccccc1,8,10,14,16,17,/
Cc1ccc(NC(=O)c2cc(=O)[nH]c3ccccc23)cc1C,5,15,8,12,2,/
CC(=O)Oc1ccc(/C=C2/SC(=S)N(Cc3ccccc3)C2=O)cc1,19,-18,6,15,4,/
COC(=O)c1c(-c2ccccc2Cl)noc1/C=C/N(C)C,27,40*,-1,-13,35,26
Cc1ccnc(SCc2cc(=O)c(OC(=O)c3ccc(Br)o3)co2)n1,37,46*,42,1,38,29*
CC(=O)c1ccc(OC(=O)Cc2cccc3ccccc23)cc1,31,46*,0,-20,43,36*
O=C(Cn1cnc2cc([N+](=O)[O-])ccc2c1=O)NC(c1ccccc1)c1ccccc1,24,1,0,19,-22,/
Cc1ccnc(NS(=O)(=O)c2ccc(NS(=O)(=O)c3ccc([N+](=O)[O-])cc3)cc2)n1,-10,14,20,13,18,/
C/C(=N\O)c1ccc2c3ccccc3n(C)c2c1,18,44*,-16,19,46,23
COc1c(O)cnn(-c2ccccc2)c1=O,10,12,22,8,5,/
Cc1nn(-c2ccccc2)c(Cl)c1/C=N/Nc1ccc(S(=O)(=O)Nc2ccccc2C(=O)O)cc1[N+](=O)[O-],5,42*,-10,11,31,36*
CC(=O)NC(c1cc(F)c2cccnc2c1O)C1CC1 (stereo unspecified),0,25,/,13,29,/
